The source of these data is PubChem BioAssay AID1259310 (The Scripps Research Institute Molecular Screening Center, 2017).

Hit rate of the full screen: of about 650,000 compounds, about 850 (0.13%) were called active. The sample holds actives, similar compounds and a random draw of the others, so the mix is not that of the screen. Rule as the data show it: active = normalized activity above about 1.9%; inactive = the rest.

For this assay, the target named is F-box/WD repeat-containing protein 7 (Homo sapiens) (UniProt Q969H0). Nature of the assay: FBW7 E3 ligase activators, primary screen, biochemical, AlphaScreen, human (AID 1259310).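 Also: purified mutant Fbw7 with reduced substrate affinity.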 The settings on record: AlphaScreen FBW7–phospho-cyclin E peptide binding, activator screen; at 26.1 µM; active compounds read high.
F-box/WD repeat-containing protein 7 (Homo sapiens), sequence (Q969H0 whole entry, looked up): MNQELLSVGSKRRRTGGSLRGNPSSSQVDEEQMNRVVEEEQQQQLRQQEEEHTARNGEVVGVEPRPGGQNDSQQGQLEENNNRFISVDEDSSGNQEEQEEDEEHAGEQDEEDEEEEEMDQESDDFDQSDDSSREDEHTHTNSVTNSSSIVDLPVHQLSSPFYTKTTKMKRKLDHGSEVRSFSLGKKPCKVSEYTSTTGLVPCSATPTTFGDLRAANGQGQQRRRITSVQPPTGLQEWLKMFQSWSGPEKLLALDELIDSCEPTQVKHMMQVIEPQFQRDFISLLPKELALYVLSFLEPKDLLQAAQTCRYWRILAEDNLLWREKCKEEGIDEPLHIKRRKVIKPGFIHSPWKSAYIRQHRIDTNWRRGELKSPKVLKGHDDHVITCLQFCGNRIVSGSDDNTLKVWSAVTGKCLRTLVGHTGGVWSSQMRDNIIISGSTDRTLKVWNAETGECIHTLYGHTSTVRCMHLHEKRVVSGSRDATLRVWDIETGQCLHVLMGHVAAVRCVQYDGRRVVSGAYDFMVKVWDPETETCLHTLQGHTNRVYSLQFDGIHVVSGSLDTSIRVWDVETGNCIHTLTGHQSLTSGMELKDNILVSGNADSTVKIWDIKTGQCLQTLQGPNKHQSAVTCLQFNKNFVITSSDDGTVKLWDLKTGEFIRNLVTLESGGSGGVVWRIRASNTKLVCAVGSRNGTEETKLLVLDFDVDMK
Take `O=S(=O)(NC1CCCCC1Sc1ncn[nH]1)c1ccc(Cl)cc1` (stereo not drawn): the normalized activity (activation) was 0% (inactive). As for `Cc1cc(C)nc(/N=C(\N)N2CCOCC2)n1`, the normalized activity (activation) is 0.35% (inactive). The figure for `COc1cc(Nc2nc(-c3c(C)noc3C)nc3c2ncn3C2CCCCC2)cc(OC)c1OC` is -0.17% (inactive). With `Cc1ccccc1Nc1nc(-c2c(C)nc3ncccn23)cs1`, the normalized activity (activation) is 0.01% (inactive).

In the case of `Cc1ccc2nc(SCC(=O)Nc3ccccc3C(N)=O)[nH]c2c1`, the normalized activity (activation) is 0.11% (inactive). With `COc1ccc(Br)cc1CN(C)Cn1cnc2ccccc21`, the normalized activity (activation) is -0.03% (inactive).

In the case of `Nc1nnc(-c2ccc(Cn3c(-c4cncs4)nc4ccccc43)cc2)s1`, the normalized activity (activation) is 0.1% (inactive). As to `COc1cc(OC)c(C2Nc3cccc4cccc(c34)N2)cc1OC`, the normalized activity (activation) was 1.96% (active). As to `CCc1c(C)c(C#N)c2nc3ccccc3n2c1-n1ccnc1`, the normalized activity (activation) was 2.07% (active).

For the molecule `COc1cc(Cl)c(C)cc1NC(=O)CCNC(=O)Cn1cnc2sc3c(c2c1=O)CCCC3`, the normalized activity (activation) was -0.1% (inactive). The figure for `O=C(CNC(=O)OCc1ccccc1)Oc1ccc2c(-c3ccccc3)cc(=O)oc2c1` is -0.09% (inactive); for `O=C(CN(c1ccccc1)S(=O)(=O)c1ccccc1[N+](=O)[O-])Nc1ccc(F)cc1` it is 0.71% (inactive); for `CCCCNC(=O)CSc1nnc2c(n1)[nH]c1ccccc12` it is 0.16% (inactive).

For `COc1c(Cl)cc(Cl)cc1C(=O)Nc1ccccc1[N+](=O)[O-]`, the normalized activity (activation) is -0.17% (inactive).

On to `CCCCSc1ncnc2c1c(-c1ccccc1)cn2-c1ccc(OC)cc1`, for which the normalized activity (activation) is -0.03% (inactive). With `CCOC(=O)CC(C(C)C)N(Cc1ccc(F)cc1)C(=S)Nc1cccc(C)c1` (stereo not drawn), the normalized activity (activation) is 0.07% (inactive).

As to `COc1cccc2c1OC1(CCN(C(=O)Nc3cccc(F)c3)CC1)OC2`, the normalized activity (activation) was -0.04% (inactive).

On to `NC(=O)c1ccccc1NC(=S)NC(=O)/C=C/c1cccc([N+](=O)[O-])c1`, for which the normalized activity (activation) was 0.01% (inactive). Consider `Cc1ccc(C(C)C)c(OCC(=O)Oc2ccc3c(c2)oc(=O)c2ccccc23)c1`, for which the normalized activity (activation) was -0.05% (inactive). The figure for `Cc1cc(C(=O)N2CCC(c3[nH]ncc3-c3ccncc3)CC2)c(C)[nH]1` is 0.63% (inactive); for `COc1cc(C2CC(=O)NC3=C2C(=O)CC(C)(C)C3)cc([N+](=O)[O-])c1O` (stereo not drawn) it is -0.34% (inactive); for `COc1ccc(OC)c(C2Nc3cccc4cccc(c34)N2)c1` it is 0.03% (inactive). Consider `CCn1c(N2CCC(C(=O)NC3CCCCC3)CC2)nc2ccccc21`, for which the normalized activity (activation) was 0.16% (inactive). For `O=C(O)COc1ccc(C2Nc3ccccc3S(=O)(=O)N2Cc2ccccc2)cc1` (stereo not drawn), the normalized activity (activation) was -0.1% (inactive).

For `COc1ccc(NC(=S)C(=O)Nc2ccccc2)cc1`, the normalized activity (activation) was 0.08% (inactive). For the molecule `Cc1ncn(-c2ccc(Nc3cc(-c4nocc4-c4ccccn4)ccn3)cc2)n1`, the normalized activity (activation) was 2.76% (active). Regarding `N/C(=N\OC(=O)CCCOc1ccc(Cl)cc1Cl)c1nonc1N`, the normalized activity (activation) was 4.98% (active). In the case of `COc1ccc(-c2cc(NCCOc3ccccc3)nc(N)n2)cc1`, the normalized activity (activation) is 0.12% (inactive). For the molecule `CCC(c1nnnn1CCC(C)C)N1CCN(c2ccccc2)CC1` (stereo not drawn), the normalized activity (activation) was 0.24% (inactive). In the case of `COc1ccc(Cl)cc1C(=O)Nc1cccc(-c2nc3cc(Cl)ccc3o2)c1C` it was 0.2% (inactive); in that of `CC1(C)N=C(SCC(=O)Nc2ccc(Br)cc2)C(c2ccccc2)=N1`, 2.4% (active); in that of `Cc1ccccc1CNC(=O)c1ccccc1I`, 0.92% (inactive).

For the molecule `COc1ccccc1NC(=O)c1c(C)nc(SCC(=O)c2ccccc2)c(C#N)c1-c1ccc(C)o1`, the normalized activity (activation) is -0.03% (inactive). For `CN1CCN(c2nc3c(c(=O)n(C)c(=O)n3C)n2CC(=O)c2ccc(Br)cc2)CC1`, the normalized activity (activation) was 0.05% (inactive). For the molecule `CCSC1=NSC2=NC(=O)/C(=C\c3ccc(OC)cc3)C(=N)N12`, the normalized activity (activation) was 0.04% (inactive). For the molecule `C=CCN(C)C(=O)c1c(C(F)(F)F)nc2c(OC)cccn12`, the normalized activity (activation) was 0.11% (inactive). Turning to `CNc1cc(-c2ccnc(Nc3ccc(-n4cnc(C)n4)cc3)c2)no1`, the normalized activity (activation) was 0.51% (inactive). For the molecule `O=c1[nH]c(N2CCOCC2)nc2c1CN(Cc1ccccc1Cl)CC2`, the normalized activity (activation) was -0.04% (inactive). Regarding `Cc1ccc2c(c1)N(CC(=O)NC1CC1)C(=O)CO2`, the normalized activity (activation) was -0.26% (inactive). As for `CCCCOC(=O)C1=C(C)N(C)C(=O)NC1c1cc(Cl)c(O)c(OC)c1` (stereo not drawn), the normalized activity (activation) is -0.11% (inactive). In the case of `CCOc1ccc2c(=O)c(Oc3ccccc3)c(C(F)(F)F)oc2c1C`, the normalized activity (activation) was 0.9% (inactive). As to `CCN(CC)C(=O)Cn1ncn2c(cc3ccsc32)c1=O`, the normalized activity (activation) was -0.03% (inactive). The figure for `CCc1nn(CC(=O)NCc2cccs2)c(=O)c2cc3ccsc3n12` is -0.13% (inactive); for `Cc1ccc(C(=O)NC(C)C(c2cccs2)N2CCN(C)CC2)cc1` (stereo not drawn) it is -0.03% (inactive).

As for `CC(=O)N(C)c1nc(-c2cccc(N(C)C)c2)ccc1C(=O)NC1CCCCC1`, the normalized activity (activation) was 1.86% (active). As to `CCC(c1nnnn1C1CCCC1)N1CCN(C(=O)c2ccco2)CC1` (stereo not drawn), the normalized activity (activation) was -0.16% (inactive). Turning to `COC(=O)c1c(OCc2ccncc2)cc(=O)n2c1CCN(CCCSC)CC2`, the normalized activity (activation) is 0% (inactive).

Turning to `CCOc1ccc(-n2nc(C(=O)Nc3ccccc3C(F)(F)F)c3ccccc3c2=O)cc1`, the normalized activity (activation) is -0.03% (inactive). Turning to `COc1ccc(C(c2nnnn2C(C)(C)C)N2CCN(c3ccccc3)CC2)cc1` (stereo not drawn), the normalized activity (activation) was 0.3% (inactive). Take `CN(C)c1cccc(Nc2cc(C(=O)NC3CC3)c3ccccc3n2)c1`: the normalized activity (activation) was 0.31% (inactive). Consider `COc1cccc(NC(=O)CSc2ccc(Br)cc2)c1`, for which the normalized activity (activation) was 0.07% (inactive). For `O=C1CC(c2noc(-c3ccco3)n2)CN1c1ccccc1` (stereo not drawn), the normalized activity (activation) was -0.17% (inactive). With `CC(=O)c1ccc(N2C(=O)C3C(C2=O)C2(C)c4ccccc4C3(C)c3ccccc32)cc1` (stereo not drawn), the normalized activity (activation) is -0.19% (inactive). `C#CCN1C(=O)C(O)(CC(=O)c2ccc(OC)c([N+](=O)[O-])c2)c2ccccc21` (stereo not drawn): the normalized activity (activation) was 0.12% (inactive). In the case of `CCOc1ccc2nc(N3CCC(NCCc4nc(C)c5c(n4)CCC5)CC3)nc(C)c2c1`, the normalized activity (activation) is 0.33% (inactive). Turning to `O=C(NCc1nnc2n1CCN(Cc1c(F)cccc1Cl)CC2)c1ccccc1`, the normalized activity (activation) is -0.02% (inactive). In the case of `CCOc1ccc(C(=O)Nc2cc3nn(-c4ccc(C)cc4)nc3cc2C)cc1[N+](=O)[O-]` it was 2.14% (active); in that of `CCC(C)(C)C(=O)Nc1ccc(S(N)(=O)=O)cc1`, -0.09% (inactive).
